Assay results from PubChem BioAssay AID1159580 (chemical genetic matrix, 2015).
Among all 5,500 compounds or so, about 2,000 (36%) were called active. About 18% were inconclusive and are not listed. Rule as the data show it: active = normalized growth mostly below about 0.91 (no sharp cut-off); inconclusive = no clear call, values can overlap the other calls; inactive = mostly above about 0.92. This is one part of the list.

Assay: chemical genetic growth profiling, strain panel (AID 1159580);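 also: tested at 20 µM; growth read once vehicle control cultures reached saturation at 30 °C; 1 = growth at the plate median or of vehicle wells; lower values mean less growth of the strain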
Details: S. cerevisiae deletion strains, growth OD

Measured: normalized growth

COc1cc(O)c2c(=O)cc(C)oc2c1CC=C(C)C
active: locus YKR001C, strain vps1, hits give low values 0.806 | locus YLR113W, strain HOG1, hits give low values 0.838 | locus YLR262C, strain YPT6 (second series), hits give low values 0.827 | locus YLR268W, strain sec22, hits give low values 0.816 | locus YLR320W, strain mms22, hits give low values 0.83 | locus YLR330W, strain CHS5, hits give low values 0.811 | locus YLR342W, strain FKS1 (second series), hits give low values 0.78 | locus YLR371W, strain rom2, hits give low values 0.831 | locus YLR418C, strain cdc73, hits give low values 0.628 | locus YML032C, strain rad52, hits give low values 0.858 | locus YMR058W, strain fet3, hits give low values 0.845 | locus YMR205C, strain PFK2, hits give low values 0.849 | locus YNL071W, strain lat1, hits give low values 0.847 | locus YNL233W, strain BNI4, hits give low values 0.852 | locus YNL307C, strain MCK1, hits give low values 0.618 | locus YOL147C, strain pex11, hits give low values 0.818 | locus YOR144C, strain elg1, hits give low values 0.919 | locus YOR184W, strain ser1, hits give low values 0.587 | locus YPR163C, strain tif3, hits give low values 0.776 | strain wtn01, hits give low values 0.852
inactive: locus YJL187C, strain SWE1 (second series), hits give low values 0.943 | locus YJR043C, strain POL32, hits give low values 0.87 | locus YJR066W, strain TOR1, hits give low values 0.929 | locus YKL009W, strain mrt4, hits give low values 0.897 | locus YKL068W, hits give low values 0.945 | locus YKL085W, strain MDH1 (second series), hits give low values 0.936 | locus YKL085W, strain MDH1, hits give low values 0.936 | locus YKL160W, strain elf1, hits give low values 0.945 | locus YKR026C, strain gcn3, hits give low values 0.986 | locus YKR091W, strain srl3, hits give low values 0.978 | locus YLL001W, strain dnm1, hits give low values 0.982 | locus YLL026W, hits give low values 0.974 | locus YLL041C, strain sdh2, hits give low values 0.96 | locus YLR027C, strain aat2, hits give low values 0.972 | locus YLR039C, strain RIC1, hits give low values 0.797 | locus YLR058C, strain SHM2, hits give low values 0.912 | locus YLR102C, strain apc9, hits give low values 0.945 | locus YLR221C, strain rsa3, hits give low values 0.942 | locus YLR258W, strain gsy2, hits give low values 0.972 | locus YLR262C, strain YPT6, hits give low values 0.674 | locus YLR342W, strain FKS1, hits give low values 0.929 | locus YLR357W, strain rsc2, hits give low values 1.06 | locus YLR370C, strain arc18, hits give low values 0.97 | locus YLR384C, strain iki3, hits give low values 0.991 | locus YML016C, strain PPZ1, hits give low values 0.944 | locus YML120C, strain ndi1, hits give low values 0.976 | locus YML124C, strain tub3, hits give low values 0.945 | locus YMR078C, strain ctf18, hits give low values 0.919 | locus YMR125W, strain sto1, hits give low values 0.997 | locus YMR129W, hits give low values 0.979 | locus YMR223W, strain ubp8, hits give low values 0.911 | locus YMR231W, strain pep5, hits give low values 1.01 | locus YMR307W, strain GAS1, hits give low values 0.668 | locus YNL067W, strain RPL9B, hits give low values 1 | locus YNL153C, strain GIM3, hits give low values 0.926 | locus YNL183C, strain NPR1, hits give low values 0.935 | locus YNL209W, strain ssb2, hits give low values 0.973 | locus YNL248C, strain rpa49, hits give low values 1.04 | locus YNL250W, strain rad50, hits give low values 0.977 | locus YNL271C, strain bni1, hits give low values 0.953 | locus YNL298W, strain CLA4, hits give low values 0.923 | locus YNL322C, strain KRE1 (second series), hits give low values 0.998 | locus YNR049C, strain mso1, hits give low values 0.996 | locus YNR052C, strain pop2, hits give low values 0.988 | locus YOL012C, strain htz1 0.465 | locus YOR001W, strain rrp6, hits give low values 0.989 | locus YOR061W, strain CKA2, hits give low values 0.92 | locus YOR069W, strain VPS5, hits give low values 0.964 | locus YOR070C, strain gyp1, hits give low values 0.982 | locus YOR080W, strain dia2, hits give low values 0.993 | locus YOR083W, strain WHI5, hits give low values 0.97 | locus YOR106W, strain vam3, hits give low values 0.971 | locus YOR136W, strain idh2, hits give low values 0.963 | locus YOR231W, strain MKK1, hits give low values 0.941 | locus YOR265W, strain rbl2, hits give low values 0.973 | locus YOR270C, strain vph1, hits give low values 0.837 | locus YOR290C, strain snf2, hits give low values 0.941 | locus YOR316C, strain cot1, hits give low values 0.944 | locus YPL051W, strain arl3, hits give low values 0.936 | locus YPL078C, strain atp4, hits give low values 0.959 | locus YPL106C, strain sse1, hits give low values 0.954 | locus YPL240C, strain hsp82, hits give low values 0.965 | locus YPL256C, strain CLN2, hits give low values 0.933 | locus YPR119W, strain clb2, hits give low values 0.951 | locus YPR141C, strain kar3, hits give low values 0.93 | locus YPR167C, strain met16, hits give low values 0.937
